Experimental data as given in PubChem BioAssay (NCATS).
Values without a mark were called inactive. Inconclusive results are not listed. Active and inactive are the calls of the source. Unless noted, the call rests on the fitted dose curve; in most records, active means well fitted curve in either direction with a large enough effect (not every such curve was filed as active); inconclusive means small, poorly fitted or top-dose-only effect, or another doubt; inactive means flat fitted curve, though single readings scatter.

Tests used:
[1] = target: Lysosomal acid glucosylceramidase (Homo sapiens) (UniProt P04062); test: Glucocerebrosidase-p2 (AID 348; in the data active means potency below about 10 µM; further: potency means the concentration at half of the fitted maximal effect); conditions: purified GBA, blue fluorogenic substrate, 40 min
Sequence of Lysosomal acid glucosylceramidase (Homo sapiens) (P04062 whole entry, looked up): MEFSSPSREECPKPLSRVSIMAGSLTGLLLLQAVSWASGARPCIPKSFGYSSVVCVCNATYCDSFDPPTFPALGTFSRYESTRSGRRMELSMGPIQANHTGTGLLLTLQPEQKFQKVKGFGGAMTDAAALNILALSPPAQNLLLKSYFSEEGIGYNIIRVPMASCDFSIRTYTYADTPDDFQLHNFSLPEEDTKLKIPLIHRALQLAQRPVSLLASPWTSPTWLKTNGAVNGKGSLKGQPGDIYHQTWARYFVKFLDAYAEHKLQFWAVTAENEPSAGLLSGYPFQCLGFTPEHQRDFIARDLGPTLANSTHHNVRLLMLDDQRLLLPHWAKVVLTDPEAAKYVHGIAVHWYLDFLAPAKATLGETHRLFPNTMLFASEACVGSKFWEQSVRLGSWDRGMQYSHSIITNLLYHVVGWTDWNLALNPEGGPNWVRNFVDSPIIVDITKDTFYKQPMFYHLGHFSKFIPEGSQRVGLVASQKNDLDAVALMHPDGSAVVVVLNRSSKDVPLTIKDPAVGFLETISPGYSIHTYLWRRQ
Method in brief: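 Compounds titrated from 0.6 nM upwards against 0.2 nM enzyme in pH 5.9 citric acid/KH2PO4, taurocholate, tween-20; blue fluorogenic substrate 80 uM, 40 min room temperature, stopped and read Ex 365/Em 440 for AC50.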

[2] = AP1 Signaling Pathway (AID 357); conditions: ME-180 AP-1-bla reporter, EGF-induced, beta-lactamase ratio, 5 h; at 7.69 µM (top of the series) unless noted;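 further: ME-180 reporter cells stimulated with EGF at its EC50 level; on the % scale 0 is the no-effect control and ±100 the full control effect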
Method in brief: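 First, ME-180 AP-1-bla cells were cultured overnight at 37 °C in low-serum Opti-MEM. Next, titrated compounds with EC50 EGF were incubated 5 hours. Finally, CCF4 was added for 2.5 hours and the 460/530 nm ratio recorded.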

[3] = target: Cytochrome P450 1A2 (Homo sapiens) (UniProt P05177); test: p450-cyp1a2 (AID 410; calls by dose curve; further: potency means the concentration at half of the fitted maximal effect;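 on activity change, negative = inhibition: -100% = full effect of reference inhibitor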); conditions: recombinant CYP1A2, luciferin-ME demethylation, luminescence; series mostly up to 11.4 µM
Sequence of Cytochrome P450 1A2 (Homo sapiens) (P05177 whole entry, looked up): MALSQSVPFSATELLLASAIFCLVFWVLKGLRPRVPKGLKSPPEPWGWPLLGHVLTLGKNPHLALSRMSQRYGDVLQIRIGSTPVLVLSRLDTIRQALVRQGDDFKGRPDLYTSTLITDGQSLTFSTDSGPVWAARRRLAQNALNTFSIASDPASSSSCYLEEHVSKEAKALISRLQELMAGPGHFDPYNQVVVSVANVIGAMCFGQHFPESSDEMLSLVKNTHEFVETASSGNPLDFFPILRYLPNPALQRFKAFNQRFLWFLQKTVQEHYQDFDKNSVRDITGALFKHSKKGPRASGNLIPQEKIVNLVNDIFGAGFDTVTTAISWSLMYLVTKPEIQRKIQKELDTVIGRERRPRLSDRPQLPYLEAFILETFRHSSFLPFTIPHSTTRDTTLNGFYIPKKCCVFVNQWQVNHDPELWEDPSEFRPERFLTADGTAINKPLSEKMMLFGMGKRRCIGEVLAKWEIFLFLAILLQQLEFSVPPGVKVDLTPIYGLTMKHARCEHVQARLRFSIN
Method in brief: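 20nM CYP1A2 with 100uM Luciferin-ME (at Km) in 100mM KPO4; compound preincubated 10 min, NADPH regeneration added, 60 min at room temperature. Luciferin quantified by luminescence after detection reagent; normalized to 57 uM furafylline.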

[4] = NFAT Signaling Pathway (AID 444); conditions: Jurkat NFAT-bla M1, carbachol, beta-lactamase ratio, 5 h; at 7.69 µM (top of the series) unless noted;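 further: carbachol stimulus at about its EC50 of 1 µM final; on the % scale 0 is the no-effect control and ±100 the full control effect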
Method in brief: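 Jurkat cells carrying an NFAT-driven β-lactamase reporter and co-transfected muscarinic M1 receptor were treated with compound plus carbachol (1 uM final, an EC50 level) for 5 h at 37 °C. CCF4 loading followed for 1 h at RT; 460/530 nm ratio gave %activity.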

[5] = Stat Signaling Pathway (AID 446); conditions: ME-180 SIE beta-lactamase reporter, IL-6 stimulated, 5 h; at 7.69 µM (top of the series) unless noted;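 further: ME-180 cervical cancer cells given 40 pM IL-6 alongside compound; SIE-controlled beta-lactamase reporter measured as 460/530 nm FRET emission ratio; on the % scale 0 is the no-effect control and ±100 the full control effect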
Method in brief: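 Reporter line: ME-180 cervical carcinoma, SIE-beta-lactamase. Treatment: compound with 40 pM IL-6, 5 hrs, 37 C, in low-serum OPTI-MEM with 10 mM HEPES pH 7.3. Detection: 460/530 nm fluorescence.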

[6] = target: Glucocorticoid receptor (Homo sapiens) (UniProt P04150); test: GR-GFP Redistribution (AID 450;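 active means compounds whose dose series gives a full or clear partial fitted curve of increased nuclear translocation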; further: potency means the concentration at half of the fitted maximal effect); conditions: U2OS GR-GFP nuclear translocation, laser cytometry, 2 h
Sequence of Glucocorticoid receptor (Homo sapiens) (P04150 whole entry, looked up, the tested form may be a part): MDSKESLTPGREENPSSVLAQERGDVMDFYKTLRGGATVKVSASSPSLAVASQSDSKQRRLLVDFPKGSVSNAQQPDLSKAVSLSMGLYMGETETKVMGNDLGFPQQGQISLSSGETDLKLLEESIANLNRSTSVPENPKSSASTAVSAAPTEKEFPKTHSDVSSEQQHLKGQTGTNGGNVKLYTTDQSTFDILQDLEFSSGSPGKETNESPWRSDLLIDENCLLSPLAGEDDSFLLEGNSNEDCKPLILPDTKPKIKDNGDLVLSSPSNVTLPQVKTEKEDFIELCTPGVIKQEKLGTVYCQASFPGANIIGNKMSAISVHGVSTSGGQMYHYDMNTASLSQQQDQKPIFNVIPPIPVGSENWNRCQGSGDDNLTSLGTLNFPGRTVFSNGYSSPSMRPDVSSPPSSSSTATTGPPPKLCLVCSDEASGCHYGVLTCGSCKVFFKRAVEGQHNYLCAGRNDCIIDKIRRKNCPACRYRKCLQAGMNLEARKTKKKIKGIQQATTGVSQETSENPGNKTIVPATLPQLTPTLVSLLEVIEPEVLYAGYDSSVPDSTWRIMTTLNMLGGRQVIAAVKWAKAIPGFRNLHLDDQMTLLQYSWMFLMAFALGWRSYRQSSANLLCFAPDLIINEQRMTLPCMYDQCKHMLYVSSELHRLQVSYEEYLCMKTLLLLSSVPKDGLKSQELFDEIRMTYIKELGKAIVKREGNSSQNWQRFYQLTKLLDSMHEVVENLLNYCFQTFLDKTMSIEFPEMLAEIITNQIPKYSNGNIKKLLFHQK

[7] = target: Glucocorticoid receptor (Homo sapiens) (UniProt P04150); test: GR-EFC Redistribution (AID 451; calls by dose curve; further: potency means the concentration at half of the fitted maximal effect); conditions: CHO-K1 GR-EFC translocation, beta-gal luminescence, 2 h
Method in brief: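 CHO-K1 cells stably expressing nuclear-localized β-gal enzyme acceptor and GR fused C-terminally to the enzyme donor fragment; ligand-driven nuclear translocation restores β-gal by complementation. Compounds titrated up to 46 uM final, 2 h at 37 °C; luminescence read.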

[8] = target: Mitogen-activated protein kinase 10 (Mus musculus) (UniProt Q61831); test: JNK3 AlphaScreen Assay (AID 530); conditions: JNK3 lysate, c-Jun phosphorylation; series mostly up to 11.4 µM;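 further: kinase came from lysate of stimulated human HepG2 cells; signal reports phosphorylation of biotinylated GST-cJun 1-79 at Ser73 with 10 µM ATP; on the % scale 0 is the no-effect control and ±100 the full control effect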
Method in brief: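 Inhibitors reduce antibody binding to phosphorylated biotin-cJun, lowering AlphaScreen luminescence. Lysates from HepG2 cells pre-activated by IL-1beta plus TNF-alpha supplied JNK3; compounds were titrated.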

[9] = target: 3',5'-cyclic-AMP phosphodiesterase 4B (Homo sapiens) (UniProt Q07343); test: qHTS Assay for Inhibitors of PDE-IV (AID 607; active means well fitted activation curve with a large enough effect in the main read-out, with a control signal flat, not every such curve was filed as active; further: % of control where 0% means no effect); conditions: HEK293 ACTOne CNG channel cells, membrane potential fluorescence; series mostly up to 22.9 µM
Sequence of 3',5'-cyclic-AMP phosphodiesterase 4B (Homo sapiens) (Q07343 whole entry, looked up): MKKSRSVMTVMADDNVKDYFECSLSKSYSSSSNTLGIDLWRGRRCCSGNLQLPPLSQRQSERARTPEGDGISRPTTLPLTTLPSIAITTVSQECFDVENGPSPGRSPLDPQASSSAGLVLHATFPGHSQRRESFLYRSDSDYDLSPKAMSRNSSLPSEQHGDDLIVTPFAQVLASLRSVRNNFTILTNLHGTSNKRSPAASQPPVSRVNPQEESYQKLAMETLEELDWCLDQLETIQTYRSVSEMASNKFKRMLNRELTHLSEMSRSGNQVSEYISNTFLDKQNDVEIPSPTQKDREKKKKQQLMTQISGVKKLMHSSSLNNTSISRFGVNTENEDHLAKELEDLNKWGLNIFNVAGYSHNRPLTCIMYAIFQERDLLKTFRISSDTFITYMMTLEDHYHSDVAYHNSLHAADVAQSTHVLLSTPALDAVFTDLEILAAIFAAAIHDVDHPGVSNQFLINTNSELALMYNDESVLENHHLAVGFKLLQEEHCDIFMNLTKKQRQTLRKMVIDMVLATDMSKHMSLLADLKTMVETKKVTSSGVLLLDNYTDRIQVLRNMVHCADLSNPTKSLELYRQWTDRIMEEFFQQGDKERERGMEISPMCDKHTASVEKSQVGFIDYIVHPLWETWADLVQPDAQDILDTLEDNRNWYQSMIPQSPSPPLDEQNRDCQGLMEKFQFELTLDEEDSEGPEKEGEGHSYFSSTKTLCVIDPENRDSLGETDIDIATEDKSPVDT
Method in brief: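 Cell-based read-out of cAMP via a modified cyclic nucleotide-gated channel and membrane potential dye (535/590 nm) in HEK293 cells expressing PDE4 endogenously. Compounds tested up to 22.9 uM final; 100 uM RO 20-1724 reference.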

| Structure (SMILES) | Potency [1] [µM] | activity change, negative = inhibition [2] [%] | Potency [3] | activity change, negative = inhibition [4] [%] | activity, negative = inhibition [5] [%] | Potency [6] [µM] | Potency [7] [µM] | Potency [8] | Potency [9] | activity change, negative = inhibition [3] |
| --- | --- | --- | --- | --- | --- | --- | --- | --- | --- | --- |
| O=C(O)c1ccc(Cc2ccccc2C(=O)O)cc1 | > 11.4 | -5.89 | inactive | 5.4 | -2.65 | > 46 | > 9.22 | inactive | inactive | – |
| C=C(Br)CN(C)CC(=C)Br | > 11.4 | 0.791 | inactive | 0.988 | -0.267 | > 46 | > 9.22 | inactive | inactive | – |
| CC(C)(C)CNCCO | > 11.4 | -7.33 | – | 4.1 | 7.24 | > 46 | > 9.22 | inactive | inactive | 6.2% [at 2.29 µM] |
| C[C@@H](CNC(N)=O)NC(N)=O | > 11.4 | 4.39 | inactive | 12.2 | 5.82 | > 46 | > 9.22 | inactive | inactive | – |
| O=[N+]([O-])c1ccc(NN=C2c3ccccc3Cc3ccccc32)c([N+](=O)[O-])c1 | > 11.4 | 26.1 | 0.794 µM (active) | -1.66 | 19.7 | > 46 | > 9.22 | inactive | inactive | – |
| O=C(O)CSCCc1ccccc1 | > 11.4 | 6.88 | inactive | -11.5 | 16.8 | > 46 | > 9.22 | inactive | inactive | – |
| O=P(O)(O)O[C@@H]1O[C@H](CO)[C@@H](O)[C@H](O)[C@@H]1O | > 11.4 | 4.24 | inactive | 2.61 | 6.12 | > 46 | > 9.22 | inactive | inactive | – |
| [Cu].[O-]/N=C1/C(=[OH+])Nc2ccccc21.[O-]Nc1c(O)[nH]c2ccccc12 | > 11.4 | 3.32 | – | 13.2 | 5.41 | > 46 | > 9.22 | inactive | inactive | -20.1% [at 2.29 µM] |
| O=C(O)CSc1ncccc1[N+](=O)[O-] | > 11.4 | 6.57 | inactive | 2.05 | 1.22 | > 46 | > 9.22 | inactive | inactive | – |
| Cc1noc(NC(=O)Nc2ccccc2F)c1C#N | > 11.4 | -0.973 | 0.794 µM (active) | 11.4 | -14.1 | > 46 | > 9.22 | inactive | inactive | – |
| CCCCn1cnc2c(SC)ncnc21 | > 11.4 | -0.746 | 3.16 µM (active) | 5.83 | 8.32 | > 46 | > 9.22 | inactive | inactive | – |
| O=C(O)[C@@H]1[C@@H](C(=O)NCc2cccnc2)[C@@H]2C=C[C@@H]1O2 | > 11.4 | 8.06 | – | 2.31 | 0.333 | > 46 | > 9.22 | inactive | inactive | -0.4% [at 2.29 µM] |
| O=C(O)C12CC3(C(=O)O)CC(C(=O)O)(CC(C(=O)O)(C1)C3=O)C2=O | > 11.4 | -2.38 | – | 6.84 | 4.13 | > 46 | > 9.22 | inactive | inactive | -4.3% [at 2.29 µM] |
| CC(=O)C=NCC(=O)O | > 11.4 | -0.671 | inactive | 3.49 | -0.18 | > 46 | > 9.22 | inactive | inactive | – |
